Data on 39 compounds can be found in PubChem BioAssay (NCATS).

Calls of active or inactive are those of the source. No rule for the calls is given here.
Potency is read from the fitted curve at half-maximal effect.

The subject of the test is HIV-1 nucleocapsid protein NCp7 (binding to TG oligonucleotide). Kind of test: HIV Nucleocapsid (AID 346).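 Also: potency is for inhibitors that block NC binding and lower polarization.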 To be noted: HIV-1 NC / fluorescein-TGTGTGTG probe, fluorescence polarization. The method in brief:
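Inhibition of nucleocapsid binding to single-stranded 5'-TGTGTGTG probe (10 nM) was measured by fluorescence polarization after 1 hr at room temperature with 100 nM protein under high-salt, zinc-containing, reducing conditions.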
`CN(C)c1ncc2nc(-c3ccccc3)c(=O)n(C3CC3)c2n1`: the Potency was > 20 µM (inactive).
The same measure for `c1cncc(-c2ccc3ncnc(NC4CCNCC4)c3c2)c1`: > 20 µM (inactive).
The same measure for `CCNc1ncc2ncc(=O)n(CCOC)c2n1`: > 20 µM (inactive); for `Cc1cccc(CNc2nc(-c3ccc4c(c3)OCO4)nc3ccccc23)c1`: > 20 µM (inactive).
In the case of `Clc1ccccc1-c1cncnc1NCCN1CCOCC1` it was > 20 µM (inactive); in that of `CN(C)c1ncc2nc(-c3cc(F)cc(F)c3)c(=O)n(Cc3cccs3)c2n1`, > 4 µM (inactive); in that of `CNc1nc(-c2ccc(N(C)C)cc2)nc2ccccc12`, > 20 µM (inactive).
On to `c1cncc(CNc2nc(-c3ccoc3)nc3ccccc23)c1`, for which the Potency is > 20 µM (inactive).
The same measure for `COCCn1c(=O)c(CCc2ccccc2)nc2cnc(N(C)C)nc21`: > 20 µM (inactive); for `COC(=O)N1CCC[C@@]2(CCN(C(=O)Nc3ccccc3)C2)C1`: > 20 µM (inactive); for `Cc1cnc(CNc2ncnc3ccc(-c4ccc(C(=O)N(C)C)cc4)cc23)cn1`: > 20 µM (inactive).
Turning to `NCCn1c(=O)c(CCc2ccccc2)nc2cncnc21`, the Potency was > 20 µM (inactive).
The same measure for `CNc1ncncc1-c1c(C)noc1C`: > 20 µM (inactive); for `COc1ccc(NC(=O)N2CCC3(CC2)CCN(S(C)(=O)=O)CC3)cc1`: > 20 µM (inactive).
In the case of `Cc1cnc(CNc2ccnc(-c3cccc(NS(C)(=O)=O)c3)n2)cn1` it was > 20 µM (inactive); in that of `O=c1c(-c2ccc(Cl)cc2)nc2cncnc2n1Cc1ccccc1Cl`, > 20 µM (inactive).
The same measure for `CCNc1ncc2nc(-c3cn(C)c4ccccc34)c(=O)n(Cc3cccc(OC)c3)c2n1`: > 20 µM (inactive); for `COc1ccc2[nH]cc(CCNc3nc(-c4cccc(C#N)c4)nc4ccccc34)c2c1`: > 20 µM (inactive); for `O=c1c(CCc2ccccc2)nc2cnc(N3CCNCC3)nc2n1Cc1cccs1`: > 20 µM (inactive).
As for `CN1CCN(c2ncc3nc(-c4ccccc4)c(=O)n(Cc4ccc(F)cc4)c3n2)CC1`, the Potency is > 20 µM (inactive).
The same measure for `c1ccc(Nc2ncnc3ccc(-c4ccc5c(c4)OCO5)cc23)cc1`: > 20 µM (inactive).
In the case of `O=S(=O)(c1ccccc1)N1CCC2(CC1)CN(c1ccccn1)C2` it was > 20 µM (inactive); in that of `CN(C)Cc1ccccc1-c1nc(NCc2ccccc2)c2ccccc2n1`, > 20 µM (inactive); in that of `COc1ccc(-c2nc3cnc(N4CCOCC4)nc3n(-c3ccccc3)c2=O)cc1`, > 20 µM (inactive).
In the case of `CS(=O)(=O)N1CCC2(CCN(C(=O)Nc3cccc(C#N)c3)CC2)CC1` it was > 20 µM (inactive).
In the case of `O=c1c(-c2ccc(F)cc2)nc2cnc(Oc3ccccc3)nc2n1Cc1cccs1`, the Potency is > 20 µM (inactive).
In the case of `CN1CCN(c2ncc3ncc(=O)n(C4CC4)c3n2)CC1`, the Potency is > 20 µM (inactive).
In the case of `N#Cc1cccc(-c2nc3cnc(Oc4cccc(Cl)c4)nc3n(C3CC3)c2=O)c1` it was > 20 µM (inactive).
In the case of `COc1ccc(NC(=O)N2CC3(CCN(C(=O)c4cccc(F)c4)CC3)C2)cc1` it was > 20 µM (inactive); in that of `COc1ccccc1CN1CCCC2(CCN(C(=O)c3c(C)noc3C)CC2)C1`, > 20 µM (inactive); in that of `COCCn1c(=O)c(C)nc2cnc(Oc3ccccc3)nc21`, > 20 µM (inactive).
As for `O=C(Nc1cccc(F)c1)N1CCCC2(CCN(C(=O)c3csnn3)CC2)C1`, the Potency is > 20 µM (inactive).
In the case of `COc1cccc(Nc2ncc3ncc(=O)n(C[C@H]4CCCO4)c3n2)c1` it was > 20 µM (inactive); in that of `CN(C)c1ncc2nc(CCc3ccccc3)c(=O)n(CCC#N)c2n1`, > 20 µM (inactive); in that of `O=c1c(-c2ccccc2)nc2cnc(Oc3ccccc3)nc2n1C[C@H]1CCCO1`, > 20 µM (inactive).
In the case of `CN(Cc1ccco1)c1ncncc1-c1cccc(NS(C)(=O)=O)c1` it was > 20 µM (inactive); in that of `Cc1cccc(CNc2cc(-c3ccccc3Cl)ncn2)c1`, > 20 µM (inactive).
The same measure for `Cc1noc(C)c1-c1cc(NCc2cccnc2)ncn1`: > 20 µM (inactive); for `COc1ccc(CNc2ncnc3ccc(-c4cccc(NS(C)(=O)=O)c4)cc23)c(OC)c1`: > 20 µM (inactive).
